± gives the standard deviation.
T1: HaloTag-ATRX ADD domain (163-292)
T1 chain: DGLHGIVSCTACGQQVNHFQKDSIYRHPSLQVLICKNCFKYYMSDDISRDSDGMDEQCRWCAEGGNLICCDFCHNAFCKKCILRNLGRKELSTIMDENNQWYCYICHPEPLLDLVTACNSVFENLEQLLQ

B1: Unmod H4 variant S G R G K G G K G L G K G (peptide)
chain: SGRGKGGKGLGKG
B2: Unmod H4 variant G G V K R I S G L I Y E E (peptide)
chain: GGVKRISGLIYEE
B3: Unmod H4 variant G K G G A K R H R K V L R (peptide)
chain: GKGGAKRHRKVLR
B4: Unmod H4 variant I S G L I Y E E T R G V L (peptide)
chain: ISGLIYEETRGVL
B5: Unmod H4 variant G G K G L G K G G A K R H (peptide)
chain: GGKGLGKGGAKRH
B6: Unmod H4 variant K R H R K V L R D N I Q G (peptide)
chain: KRHRKVLRDNIQG
B7: Unmod H4 variant I Q G I T K P A I R R L A (peptide)
chain: IQGITKPAIRRLA
B8: Unmod H4 variant V L R D N I Q G I T K P A (peptide)
chain: VLRDNIQGITKPA
B9: Unmod H3 variant R V T I M P K D I Q L A R (peptide)
chain: RVTIMPKDIQLAR
B10: Unmod H4 variant Y E E T R G V L K V F L E (peptide)
chain: YEETRGVLKVFLE

Molecular target: T1, HaloTag-ATRX ADD domain (163-292)
Assay: peptide microarray binding signal (635 nm), min-max normalized on array (fraction of array maximum); higher = stronger binding
Conditions: peptide region: Unmod H4 variant; binder concentration: 50 nM
Procedure, shortened: (§1)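 Triplicate spots of histone 13-mer peptide–cellulose conjugates with a Cy3 tracer were printed on nitrocellulose and probed for 1 h at 4°C with biotin-labelled HaloTag reader fusions (10 nM to 1 μM) plus streptavidin-Alexa Fluor 647 or rabbit histone antibodies (1:10,000 to 1:2,000) plus anti-rabbit Alexa 647. An Axon GenePix 4000B read the 635 nm channel. Binding signal is the spot-triplicate mean intensity after min-max scaling within each library.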

| Binder | peptide microarray binding signal |
| --- | --- |
| B1 | 0.00426 ± 0.00016 |
| B2 | 0.00323 ± 0.00011 |
| B3 | 0.00508 ± 0.0001 |
| B4 | 0.00266 ± 3.1e-05 |
| B5 | 0.00373 ± 6.8e-05 |
| B6 | 0.00636 ± 0.00015 |
| B7 | 0.0496 ± 0.0034 |
| B8 | 0.0154 ± 0.00068 |
| B10 | 0.00188 ± 2.3e-05 |

Same assay, conditions: peptide region: Unmod H4 variant; binder concentration: 500 nM

| Binder | peptide microarray binding signal |
| --- | --- |
| B1 | 0.009 ± 0.00081 |
| B2 | 0.0107 ± 0.006 |
| B3 | 0.0113 ± 0.00031 |
| B4 | 0.00776 ± 0.0036 |
| B5 | 0.011 ± 0.0003 |
| B6 | 0.0147 ± 0.00085 |
| B7 | 0.0842 ± 0.0024 |
| B8 | 0.0293 ± 0.0022 |
| B10 | 0.00157 |

Each binder was assayed against HaloTag-ING2 PHD (mouse Ing2 200-280) in the same assay as above. Conditions: peptide region: Unmod H4 variant; binder concentration: 10 nM.
Procedure, shortened: as §1

| Binder | peptide microarray binding signal |
| --- | --- |
| B1 | 0.00412 ± 0.00013 |
| B2 | 0.00507 ± 0.0008 |
| B3 | 0.00292 ± 0.00011 |
| B4 | 0.00233 ± 7.4e-05 |
| B5 | 0.0132 ± 0.0071 |
| B6 | 0.00549 ± 9.7e-05 |
| B7 | 0.0565 ± 0.0092 |
| B8 | 0.0201 ± 0.00092 |
| B10 | 0.00197 ± 3e-05 |

Same assay, conditions: peptide region: Unmod H4 variant; binder concentration: 100 nM

| Binder | peptide microarray binding signal |
| --- | --- |
| B1 | 0.0136 ± 0.0012 |
| B2 | 0.0272 ± 0.027 |
| B3 | 0.00836 ± 0.00085 |
| B4 | 0.00319 ± 0.00013 |
| B5 | 0.0147 ± 0.00057 |
| B6 | 0.0208 ± 0.0048 |
| B7 | 0.119 ± 0.019 |
| B8 | 0.0672 ± 0.0023 |
| B10 | 0.001913 ± 1.9e-05 |

What follows are binders tested against anti-H3K4me3 antibody ab8580 in the same assay as above. Conditions: peptide region: Unmod H4 variant; binder concentration: 1:2,000 dilution.
Procedure, shortened: as §1

| Binder | peptide microarray binding signal |
| --- | --- |
| B1 | 0.000831 ± 3.2e-05 |
| B2 | 0.000755 ± 7e-05 |
| B3 | 0.000472 ± 9.3e-06 |
| B4 | 0.00109 ± 5.1e-05 |
| B5 | 0.000547 ± 1.1e-05 |
| B6 | 0.000774 ± 7e-06 |
| B7 | 0.0125 ± 0.0012 |
| B8 | 0.0064 ± 0.00045 |
| B10 | 0.00123 ± 0.00021 |

Same assay, conditions: peptide region: Unmod H4 variant; binder concentration: 1:10,000 dilution

| Binder | peptide microarray binding signal |
| --- | --- |
| B1 | 0.00108 ± 1.9e-05 |
| B2 | 0.00126 ± 5.7e-05 |
| B3 | 0.000856 ± 1.8e-05 |
| B4 | 0.00114 ± 1.2e-05 |
| B5 | 0.00114 ± 2.3e-05 |
| B6 | 0.00114 ± 1.2e-05 |
| B7 | 0.0159 ± 0.0013 |
| B8 | 0.0089 ± 0.0011 |
| B10 | 0.000742 |

What follows are binders tested against anti-H3K9me3 antibody ab8898 in the same assay as above. Conditions: peptide region: Unmod H4 variant; binder concentration: 1:2,000 dilution.
Procedure, shortened: as §1

| Binder | peptide microarray binding signal |
| --- | --- |
| B1 | 0.000438 ± 8.5e-06 |
| B2 | 0.000664 ± 7.4e-05 |
| B3 | 0.000302 ± 3.1e-06 |
| B4 | 0.0004228 ± 4.1e-06 |
| B5 | 0.0003775 ± 3.7e-06 |
| B6 | 0.000604 ± 4.7e-05 |
| B7 | 0.00663 ± 0.00078 |
| B8 | 0.00264 ± 0.00015 |
| B10 | 0.000287 ± 2.9e-06 |

Same assay, conditions: peptide region: Unmod H4 variant; binder concentration: 1:10,000 dilution

| Binder | peptide microarray binding signal |
| --- | --- |
| B1 | 0.000692 ± 7.3e-06 |
| B2 | 0.000923 ± 3.4e-05 |
| B3 | 0.00075 ± 7.9e-06 |
| B4 | 0.000807 ± 1.5e-05 |
| B5 | 0.00075 ± 7.9e-06 |
| B6 | 0.00104 ± 2.8e-05 |
| B7 | 0.00957 ± 0.00076 |
| B8 | 0.00323 ± 9.4e-05 |
| B10 | 0.000807 ± 2.5e-05 |

Molecular target: T1, HaloTag-ATRX ADD domain (163-292)
Assay: as above
Conditions: peptide region: Unmod H3 variant; binder concentration: 50 nM
Procedure, shortened: as §1

| Binder | peptide microarray binding signal |
| --- | --- |
| B9 | 0.00552 ± 9e-05 |

Same assay, conditions: peptide region: Unmod H3 variant; binder concentration: 500 nM

| Binder | peptide microarray binding signal |
| --- | --- |
| B9 | 0.0187 ± 0.001 |

What follows are binders tested against HaloTag-ING2 PHD (mouse Ing2 200-280) in the same assay as above. Conditions: peptide region: Unmod H3 variant; binder concentration: 10 nM.
Procedure, shortened: as §1

| Binder | peptide microarray binding signal |
| --- | --- |
| B9 | 0.0177 ± 0.00085 |

Same assay, conditions: peptide region: Unmod H3 variant; binder concentration: 100 nM

| Binder | peptide microarray binding signal |
| --- | --- |
| B9 | 0.0422 ± 0.0028 |

These binders were tested against anti-H3K4me3 antibody ab8580 in the same assay as above. Conditions: peptide region: Unmod H3 variant; binder concentration: 1:2,000 dilution.
Procedure, shortened: as §1

| Binder | peptide microarray binding signal |
| --- | --- |
| B9 | 0.00585 ± 0.00079 |

Same assay, conditions: peptide region: Unmod H3 variant; binder concentration: 1:10,000 dilution

| Binder | peptide microarray binding signal |
| --- | --- |
| B9 | 0.00782 ± 0.00068 |

What follows are binders tested against anti-H3K9me3 antibody ab8898 in the same assay as above. Conditions: peptide region: Unmod H3 variant; binder concentration: 1:2,000 dilution.
Procedure, shortened: as §1

| Binder | peptide microarray binding signal |
| --- | --- |
| B9 | 0.00403 ± 0.00079 |

Same assay, conditions: peptide region: Unmod H3 variant; binder concentration: 1:10,000 dilution

| Binder | peptide microarray binding signal |
| --- | --- |
| B9 | 0.00375 ± 0.00014 |

Source: the supplement of paper PMC4022240
